# Results published in PubChem BioAssay (NCATS).
# Assay: qHTS profiling of the MIPE4 collection as inhibitors of Plasmodium falciparum (3D7) proliferation (AID 743344);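 further: scaled between DMSO vehicle wells and 0.29 µM artemisinin as full inhibition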
# Conditions: P. falciparum 3D7 in erythrocytes, SYBR Green DNA fluorescence, 72 h; at 28.5 µM unless noted
# In short: (§1)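 Erythrocytes infected with P. falciparum (0.3% parasitemia, 2.5% hematocrit) incubated with compounds 72 h at 37 C, 5% CO2. Lysis with saponin/Triton buffer containing SYBR Green I, overnight at room temperature in the dark; DNA fluorescence (485/535 nm) normalised to 0.29 uM artemisinin and DMSO.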
row,SMILES,"parasite growth, % of DMSO control"
1,C[C@H](CCC(=O)O)[C@H]1CC[C@H]2[C@H]3[C@@H](CC[C@]12C)[C@@]1(C)CC[C@@H](O)C[C@H]1C[C@@H]3O,8.82%
2,CC(C)C(C)C=CC(C)C1CCC2C3=CC=C4CC(O)CCC4(C)C3CCC21C (configuration not stated),96.2%
3,O=c1[nH]c(=O)n([C@H]2C[C@@H](O)[C@@H](CO)O2)cc1C=CBr,139%
4,NC1=N[C@H]2[C@H](CS[C@H]2CCCCC(=O)O)N1,88.8% [at 9.64 µM]

# Assay: qHTS profiling of the MIPE4 collection as inhibitors of Plasmodium falciparum (DD2) proliferation (Rep 2) (AID 743346)
# Conditions: P. falciparum Dd2 in erythrocytes, SYBR Green DNA, 72 h; at 28.5 µM unless noted
# In short: as §1
row,SMILES,"parasite growth, % of control (lower = inhibition)"
1,C[C@H](CCC(=O)O)[C@H]1CC[C@H]2[C@H]3[C@@H](CC[C@]12C)[C@@]1(C)CC[C@@H](O)C[C@H]1C[C@@H]3O,16.6%
2,O=c1[nH]c(=O)n([C@H]2C[C@@H](O)[C@@H](CO)O2)cc1C=CBr,157%
3,NC1=N[C@H]2[C@H](CS[C@H]2CCCCC(=O)O)N1,82% [at 9.64 µM]
